Measurements: PubChem BioAssay

Experiments:
[1] = test system: Human papillomavirus type 1a protein E7 (residues 44-93); assay: HPV1a E7 fragment binders on microarrays, primary screen, biochemical, small-molecule microarray, residues 44-93, 635 nm fluorescence (AID 1108); settings: small-molecule microarray binding, fluorescence 635 nm; higher = more signal;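 note: E7 fragment applied at 1 µg/mL in TBST for 1 h at 4 C; score combines spot fluorescence with its signal to noise ratio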
[2] = modulators of HCV replicon luciferase signal, primary screen, HCV replication inhibitor project, Huh7 cells, luciferase reporter (AID 1109); settings: 48 h, higher = more signal;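 note: huh7 hepatoma cells harbouring a luciferase neomycin HCV replicon reporter; luciferase luminescence as measure of HCV replicon replication; test concentration not given here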
[3] = molecular target: Left-right determination factor 2 (Homo sapiens) (UniProt O00292); assay: LEFTY2 binders on small-molecule microarrays, primary screen, biochemical, small-molecule microarray, 635 nm fluorescence scan (AID 1110); settings: LEFTY2 binding, higher = more signal
[4] = molecular target: Calmodulin-1 (Homo sapiens) (UniProt P0DP23); assay: CALM1 binders on microarrays, EGTA buffer, profiling panel, biochemical, small-molecule microarray, Cy5-labelled CALM1 (AID 1111); settings: Cy5-CALM1 binding fluorescence, higher = more signal;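 note: labelled calmodulin applied in Tris saline Tween buffer holding calcium plus EGTA and DTT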
[5] = molecular target: Calmodulin-1 (Homo sapiens) (UniProt P0DP23); assay: calcium-bound CALM1 binders on microarrays, profiling panel, artefact control for SMM control-protein annotation, biochemical, small-molecule microarray, Cy5-labelled CALM1, plus calcium (AID 1112); settings: Cy5-CALM1 binding fluorescence, higher = more signal;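 note: score merges spot fluorescence with signal to noise from triplicate slides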
[6] = small-molecule microarray binders of probe aWnt5a, primary screen, biochemical, biotinylated probe, 635/667 nm fluorescence (AID 1113); settings: higher = more signal;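 note: score merges 667 nm fluorescence intensity with signal-to-noise per printed feature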
[7] = small-molecule microarray binders of probe aShh, primary screen, biochemical, biotinylated probe, 635/667 nm fluorescence (AID 1114); settings: higher = more signal;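 note: probe is biotin-labelled aShh protein from a stem cell growth factor screen; measures binding of labelled protein to compounds printed on the slide; score merges feature fluorescence at 667 nm with signal-to-noise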
[8] = small-molecule microarray binders of probe aNog, primary screen, biochemical, biotinylated probe, 635/667 nm fluorescence (AID 1115); settings: higher = more signal;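 note: probe is biotinylated aNog protein used at 0.15 µg/mL for 1 h at 4 C; z-score combines 667 nm fluorescence of each spot with its signal to noise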
[9] = molecular target: Torsin-1A-interacting protein 1 (Homo sapiens) (UniProt Q5JTV8); assay: LAP1 binders from COS7 cell lysate, primary screen, small-molecule microarray, 635/667 nm fluorescence (AID 1116); settings: COS7-hLAP1 lysate binding, 635 nm fluorescence, higher = more signal
[10] = molecular target: Alpha-bungarotoxin (Bungarus multicinctus) (UniProt P60615); assay: alpha-bungarotoxin binders on microarray, profiling panel, artefact control for SMM control protein annotation, biochemical, small-molecule microarray, Alexa647 label, 635/667 nm fluorescence (AID 1117); settings: alpha-BTX-A647 binding fluorescence, higher = more signal
Alpha-bungarotoxin (Bungarus multicinctus), sequence (P60615 whole entry, looked up): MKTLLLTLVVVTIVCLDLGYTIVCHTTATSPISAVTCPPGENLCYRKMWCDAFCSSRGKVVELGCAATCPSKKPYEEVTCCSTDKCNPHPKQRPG

Left-right determination factor 2 (Homo sapiens), sequence (O00292 whole entry, looked up): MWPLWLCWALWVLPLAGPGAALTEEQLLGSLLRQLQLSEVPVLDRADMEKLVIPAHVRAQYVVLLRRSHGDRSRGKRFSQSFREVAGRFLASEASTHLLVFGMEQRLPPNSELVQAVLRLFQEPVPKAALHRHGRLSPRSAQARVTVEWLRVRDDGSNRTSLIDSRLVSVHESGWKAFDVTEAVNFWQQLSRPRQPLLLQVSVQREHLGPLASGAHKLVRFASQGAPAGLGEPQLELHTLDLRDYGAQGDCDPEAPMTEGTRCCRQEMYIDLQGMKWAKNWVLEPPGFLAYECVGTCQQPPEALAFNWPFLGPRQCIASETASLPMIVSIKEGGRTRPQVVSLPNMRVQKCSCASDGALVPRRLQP
Torsin-1A-interacting protein 1 (Homo sapiens), sequence (Q5JTV8 whole entry, looked up): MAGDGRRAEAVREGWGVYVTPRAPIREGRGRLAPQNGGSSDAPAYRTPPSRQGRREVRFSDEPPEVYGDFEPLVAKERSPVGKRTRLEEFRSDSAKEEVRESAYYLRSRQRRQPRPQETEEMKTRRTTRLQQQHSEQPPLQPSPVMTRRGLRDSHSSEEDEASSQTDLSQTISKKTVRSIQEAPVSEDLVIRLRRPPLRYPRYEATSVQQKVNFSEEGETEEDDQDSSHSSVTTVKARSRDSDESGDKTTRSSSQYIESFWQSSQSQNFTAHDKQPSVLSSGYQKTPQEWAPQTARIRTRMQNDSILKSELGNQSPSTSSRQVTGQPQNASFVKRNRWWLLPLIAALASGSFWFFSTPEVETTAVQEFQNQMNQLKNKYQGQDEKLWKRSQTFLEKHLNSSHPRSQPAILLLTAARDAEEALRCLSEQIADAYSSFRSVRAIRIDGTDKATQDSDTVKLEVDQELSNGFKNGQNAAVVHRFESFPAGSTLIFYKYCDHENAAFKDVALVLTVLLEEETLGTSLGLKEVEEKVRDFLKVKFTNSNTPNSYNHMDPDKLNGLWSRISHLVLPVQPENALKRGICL

Row | SMILES | composite z-score [1] | z-score [2] | composite z-score [3] | composite z-score [4] | composite z-score [5] | composite z-score [6] | composite z-score [7] | composite z-score [8] | composite z-score [9] | composite z-score [10]
1 | C=CC[C@@]1(C(=O)NCCCOC)N=C(c2ccc(OCCCO)cc2)O[C@@H]1c1ccccc1CN=[N+]=[N-] | 1.42 | -2.12 | 0.266 | 1.66 | 0.414 | 0.0391 | -0.13 | 0.396 | 0.957 | 1.19
2 | COc1ccc(C(=O)Nc2ccc(CN3C(=O)[C@]4(O[C@H](CC(=O)N(CCO)Cc5ccccc5)[C@@H]([Si](C)(C)c5ccc(OC)cc5)[C@@H]4C)c4ccccc43)cc2)cc1 | 1.37 | -3.71 | 0.803 | -0.0162 | -0.46 | 0.0354 | 0.108 | 0.0326 | 0.811 | 0.543
3 | COCCOC(=O)N1C(=O)[C@@]2(c3cc(C#CC4(O)CCCCCC4)ccc31)[C@H](C(N)=O)[C@H]1C(=O)O[C@H](c3ccccc3)[C@H](c3ccccc3)N1[C@@H]2c1ccc(OCCO)cc1 | 0.688 | -2.61 | 0.73 | 1.49 | 0.527 | -0.0364 | 0.407 | 0.176 | 0.883 | 1.61
4 | CS(=O)(=O)CCOC(=O)C1=CC(CCCO)=CC(C2CC2)N(Cc2sc3ccccc3c2Cl)C=C1C(=O)OCCS(C)(=O)=O (stereo not given) | 0.632 | -2.01 | 0.191 | 1.18 | 0.811 | 0.0324 | 0.214 | 0.614 | -0.643 | 0.904
5 | Cc1ccc(N2C(=O)c3ccccc3[C@@H](C(=O)NCCN3CCOCC3)[C@@H]2c2ccc(CO)cc2)nc1 | 0.113 | 0.193 | -1.29 | -0.287 | 0.609 | -0.1 | -0.214 | -0.434 | -1.3 | -0.843
6 | [N-]=[N+]=Nc1ccccc1C[C@@]1(C(=O)NCC(O)CO)N=C(c2ccc(OCCCO)cc2)O[C@@H]1c1ccccc1N=[N+]=[N-] (stereo not given in full) | 0.796 | -3.13 | -0.458 | 2.15 | 0.176 | 0.0586 | 0.348 | -0.596 | 1.64 | 0.427
7 | COc1cc2c(cc1O)C(C)N(Cc1sc3ccccc3c1Cl)CC2 (stereo not given) | -1.91 | -0.728 | -1.41 | 1.23 | 0.869 | -0.117 | 0.075 | 0.426 | -0.216 | 0.201
8 | C=CCNC(=O)[C@@H]1[C@H]2C(=O)O[C@H](c3ccccc3)[C@H](c3ccccc3)N2[C@H](c2ccc(O)cc2)[C@@]12C(=O)N(C(=O)OCCOC)c1ccc(C#CCC(C(=O)OC)C(=O)OC)cc12 | 1.39 | -0.598 | 0.434 | 0.635 | 0.0394 | -0.001 | 0.151 | -0.1 | 1.42 | 1.11
9 | C=CCNC(=O)[C@H]1[C@@H]2C(=O)O[C@@H](c3ccccc3)[C@@H](c3ccccc3)N2[C@@H](c2ccc(OCCO)cc2)[C@]12C(=O)N(C(=O)OCCOC)c1ccc(C#CCC(C(=O)OC)C(=O)OC)cc12 | 1.41 | -1.54 | 0.158 | 1.58 | 0.81 | 0.291 | 2.08 | 1.42 | 2.68 | 1.63
10 | COC(=O)[C@]1(Cc2ccccc2N=[N+]=[N-])N=C(c2ccc(OCCCO)cc2)O[C@@H]1c1ccccc1CN=[N+]=[N-] | 1.37 | -3.42 | 0.112 | 0.149 | -0.529 | -0.148 | -0.0324 | 1.14 | 1.3 | 0.874
11 | Cc1ccc(S(=O)(=O)N2[C@@H](c3ccccc3)C(C(=O)O)=C[C@H]2C(C)(C)C)cc1 | 1.15 | -1.25 | 0.261 | 2.24 | 0.75 | -0.0718 | -0.107 | -0.0252 | 1.49 | 1.94
12 | C=C[C@H](C)[C@@H](OC(=O)Nc1ccc(SC)cc1)c1ccc(OCCO)cc1 | 1.3 | -0.931 | -0.396 | 0.19 | 0.601 | -0.0792 | -0.0643 | 0.958 | 0.248 | 0.438
13 | CC[C@@H](O[Si](C#C[Si](C(C)C)(C(C)C)C(C)C)(C(C)C)C(C)C)c1cn([C@H](C)c2ccccc2)nn1 | 0.818 | -0.772 | 0.435 | -0.273 | -0.0786 | -0.0758 | 0.0637 | -0.28 | 0.651 | 0.188
14 | CCCCCN1CC=CC23O[C@@H]4/C=C\CCCOC(=O)C4[C@H]2C(=O)N(CCO)[C@@H]3C1=O (stereo not given in full) | 1.45 | 0.548 | -0.155 | -0.173 | 0.463 | -0.13 | -0.0709 | -0.191 | 0.162 | 0.227
15 | COC(=O)Cn1c(C(=O)N(C)C)cc2c1C[C@H]1CN(C(=O)c3ccccc3)[C@@](Cc3ccccc3)(C(=O)OC)[C@@H]21 | -1.8 | -0.0967 | 0.103 | 0.371 | -0.198 | 0.0077 | 0.253 | -0.354 | -0.878 | 0.195
16 | O=C(NCCN1CCOCC1)[C@@H]1c2ccccc2C(=O)N(CC23CC4CC(CC(C4)C2)C3)[C@H]1c1ccc(CO)cc1 | 1.45 | -2.21 | 0.662 | 1.7 | -0.236 | -0.0519 | -0.0362 | -0.112 | 0.405 | 1.43
17 | COC(=O)c1ccc(OC)c(/C=C\CC(OC(=O)c2ccncc2)c2ccccc2)c1 (stereo not given) | -0.734 | -1.91 | 0.684 | -1.05 | 0.157 | -0.101 | -0.206 | -0.183 | 0.187 | 2.12
